Results published in PubChem BioAssay (NCATS).
Results filed as inconclusive are left out. Active and inactive are the calls of the source. Unless noted, the call rests on the fitted dose curve; in most records, active means well fitted curve in the direction sought with a large enough effect; inconclusive means small, poorly fitted or top-dose-only effect, or another doubt; inactive means no such curve, though single readings can be large; an effect the other way counts as inactive or inconclusive.

Assays:
[1] = target: Luciferin 4-monooxygenase (Photinus pyralis) (UniProt P08659); experiment: Primary firefly luciferase (FLuc) qHTS assay for identification of artifact compounds. (AID 1845220); conditions: outcome: dose series up to 54.1 µM; further: nearly all actives have a fitted effect of over 60% in size
Method in brief: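 FLuc 10 nM; luciferin 10 uM; ATP 10 uM; Tris-acetate pH 7.6, Mg-acetate 10 mM; 15 min RT preincubation; 5 min reaction; luminescence.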

[2] = Primary fluorescence-based thiol-reactive (MSTI) qHTS assay for identification of artifact compounds. (AID 1845221); further: potency means the concentration at half of the fitted maximal effect; nearly all actives have a fitted effect of over 65% in size
Method in brief: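 Curve-fitted percent inhibition (4-parameter Hill) derived from fluorescence, Ex 525/Em 598 nm, scaled with Acetyl-MSTI and MSTI; 1 h incubation at room temperature.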

[3] = system: Nanoluciferase (engineered Oplophorus gracilirostris luciferase); experiment: Primary Nanoluciferase (NLuc) qHTS assay for identification of artifact compounds. (AID 1845222);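 further: NLuc secreted into diluted conditioned medium of S16 cells; 0% = DMSO and -100% = no enzyme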
Method in brief: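 NLuc from S16 cell medium (1:55) plus test compounds, 15 min, room temperature. Luminescence after Nano-Glo (1:100) addition, 5 min.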

[4] = qHTS drug screen for cell cycle checkpoint inhibitors in PARPi-resistant BRCA-mutant ovarian cancer cell lines. (AID 1963452; calls by dose curve); conditions: PEO1/OlaR viability, CellTiter-Glo luminescence, 96 h, stronger effect = lower value
Method in brief: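 PEO1, PEO4 and PEO1/OlaR ovarian cancer cells, 600 per well, exposed 96 h at 37C to a dilution series. Viability read by CellTiter-Glo luminescence, normalized to DMSO and empty wells; activity summarized as Z-AUC.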

[5] = target: Cytochrome P450 2D6 (Homo sapiens) (UniProt P10635); experiment: qHTS for inhibitors of CYP2D6 against the NCATS DSHEA and TCM libraries (AID 1919972); further: on the % scale 0 is the no-effect control and ±100 the full control effect
Method in brief: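 Steps: enzyme plus luciferin substrate dispensed; test substances pinned; 15 min RT; 1x NADPH regenerating solution added, 30–45 min RT protected from light; detection reagent, 30 min RT; luminescence measured. Minus-enzyme wells as background.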

[6] = target: Cytochrome P450 2C9 (Homo sapiens) (UniProt P11712); experiment: qHTS for inhibitors of CYP2C9 against the NCATS DSHEA and TCM libraries (AID 1919973);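 further: luminogenic pro-luciferin CYP2C9 substrate turned into luciferin with NADPH regeneration; on the % scale 0 is the no-effect control and ±100 the full control effect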
Method in brief: (§1)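 Luminescent P450-Glo readout. Enzyme plus pro-luciferin substrate in manufacturer buffer (typically 100 mM KPO4); 15 min RT preincubation; 1x NADPH regenerating system, 30-45 min RT in the dark; detection reagent 30 min.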

[7] = target: Cytochrome P450 2C19 (Homo sapiens) (UniProt P33261); experiment: qHTS for inhibitors of CYP2C19 against the NCATS DSHEA and TCM libraries (AID 1919974);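 further: luminescence from luciferin released by CYP2C19 oxidation of a pro-luciferin substrate; potency means the concentration at half of the fitted maximal effect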
Method in brief: as §1

[8] = KB-3-1 P-gp reporter qHTS against the NCATS DSHEA and TCM libraries (AID 1919975); further: 0% is about no effect
Method in brief: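 Parental KB-3-1 human cervical adenocarcinoma cells (500 cells/well, DMEM + 10% FBS) were treated with substances for ~72 h at 37C; viability was read by CellTiter-Glo luminescence.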

[9] = target: Cytochrome P450 1A2 (Homo sapiens) (UniProt P05177); experiment: qHTS for inhibitors of CYPIA2 against the NCATS DSHEA and TCM libraries (AID 1919976);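 further: light from luciferin formed by CYP1A2 from a pro-luciferin substrate; on the % scale 0 is the no-effect control and ±100 the full control effect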
Method in brief: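 Human CYP1A2 with its pro-luciferin substrate in supplier buffer (typically 100 mM KPO4) was pre-incubated with compounds 15 min at RT. Reaction was started with 1x NADPH regeneration solution and run 30-45 min at RT in the dark, then luminescence was read after P450-Glo detection reagent (30 min RT).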

[10] = qHTS Counterscreen for compound interference against the NCATS DSHEA and TCM libraries (AID 1919978); conditions: firefly luciferase detection reagent interference, luminescence; further: % of control where 0% means no effect
Method in brief: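 D-luciferin (1 uM final) or 100 mM potassium phosphate buffer alone was preincubated 15 min at RT with compounds (19.5 nM to 39.8 uM final). Luciferin detection reagent was then added and luminescence read after 30 min at RT.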

[11] = Dual reporter qHTS for agonist of Pregnane X Receptor (hPXR) against the NCATS DSHEA and TCM libraries: Fluorescence readout (AID 1920058); further: 0% is about no effect
Method in brief: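 hPXR-Luc HepG2 cells (2000/well) in phenol red-free medium with charcoal-stripped FBS attached for 5 h, then were exposed to compounds for about 24 h at 37 °C. Viability was read by CellTiter-Fluor fluorescence (Ex/Em 405/540 nm) after 1 h.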

[12] = target: Nuclear receptor subfamily 1 group I member 2 (Homo sapiens) (UniProt O75469); experiment: Dual reporter qHTS for agonist of Pregnane X Receptor (hPXR) against the NCATS DSHEA and TCM libraries: Luminescence readout (AID 1920059); further: 0% is about no effect
Method in brief: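 Luminescent PXR reporter read (ONE-Glo) after a CellTiter-Fluor viability read, following 24 h, 37C treatment of HepG2 cells stably carrying hPXR-Luc.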

[13] = target: Nuclear receptor subfamily 1 group I member 2 (Homo sapiens) (UniProt O75469); experiment: Dual reporter qHTS for antagonist of Pregnane X Receptor (hPXR) against the NCATS DSHEA and TCM libraries: Luminescence Readout (AID 1920060);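 further: HepG2 cells carrying hPXR luciferase reporter stimulated with rifampicin at 2 µM; 0% is about no effect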
Method in brief: (§2)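 Antagonist mode: rifampicin 2 uM final co-added with compounds to hPXR-LucHepG2 cells for 24 h at 37C. Viability by CellTiter-Fluor, Ex/Em 405/540 nm, 1 h; reporter by ONE-Glo luminescence.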

[14] = Dual reporter qHTS for antagonist of Pregnane X Receptor (hPXR) against the NCATS DSHEA and TCM libraries: Fluorescence Readout (AID 1920061); further: 0% is about no effect
Method in brief: as §2

[15] = qHTS profiling for inhibitors of Plasmodium falciparum proliferation (AID 504749); further: nearly all actives have a fitted effect of over 60% in size; further: potency means the concentration at half of the fitted maximal effect;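 on activity, negative = inhibition: 0% = DMSO vehicle and full inhibition = artemisinin control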; conditions: P. falciparum in erythrocytes, SYBR Green DNA, 72 h
Method in brief: (§3)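 Three-day growth assay of blood-stage parasites in erythrocytes (0.3% parasitemia, 2.5% hematocrit) at 37 C, 5% CO2, quantified by SYBR Green DNA staining after overnight detergent lysis.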

3D7 = experiment: as above; conditions: P. falciparum in erythrocytes, SYBR Green DNA, 72 h; series mostly up to 28.7 µM
Method in brief: as §3

7G8 = experiment: as above; conditions: P. falciparum in erythrocytes, SYBR Green DNA, 72 h; series mostly up to 28.7 µM
Method in brief: as §3

AA1029 = experiment: as above; conditions: P. falciparum in erythrocytes, SYBR Green DNA, 72 h; series mostly up to 28.7 µM
Method in brief: as §3

[16] = measured here: PEO1 parental Z-AUC
[17] = at 12.8 µM (top of the series), parasite line A
[18] = at 12.8 µM (top of the series), parasite line B
[19] = at 28.7 µM (top of the series), parasite line A
[20] = at 28.7 µM (top of the series), parasite line B

Nuclear receptor subfamily 1 group I member 2 (Homo sapiens), sequence (O75469 whole entry, looked up): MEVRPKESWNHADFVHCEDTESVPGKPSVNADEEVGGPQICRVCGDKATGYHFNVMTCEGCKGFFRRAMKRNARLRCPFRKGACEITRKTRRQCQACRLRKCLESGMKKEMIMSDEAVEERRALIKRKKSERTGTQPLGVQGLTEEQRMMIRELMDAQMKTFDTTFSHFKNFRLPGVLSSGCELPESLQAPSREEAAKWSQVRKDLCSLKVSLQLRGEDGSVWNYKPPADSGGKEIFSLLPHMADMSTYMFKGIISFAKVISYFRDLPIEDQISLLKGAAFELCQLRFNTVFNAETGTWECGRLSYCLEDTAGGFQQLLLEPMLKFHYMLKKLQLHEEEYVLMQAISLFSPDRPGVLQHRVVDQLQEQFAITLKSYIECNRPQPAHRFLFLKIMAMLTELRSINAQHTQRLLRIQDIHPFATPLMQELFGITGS
Cytochrome P450 2C9 (Homo sapiens), sequence (P11712 whole entry, looked up): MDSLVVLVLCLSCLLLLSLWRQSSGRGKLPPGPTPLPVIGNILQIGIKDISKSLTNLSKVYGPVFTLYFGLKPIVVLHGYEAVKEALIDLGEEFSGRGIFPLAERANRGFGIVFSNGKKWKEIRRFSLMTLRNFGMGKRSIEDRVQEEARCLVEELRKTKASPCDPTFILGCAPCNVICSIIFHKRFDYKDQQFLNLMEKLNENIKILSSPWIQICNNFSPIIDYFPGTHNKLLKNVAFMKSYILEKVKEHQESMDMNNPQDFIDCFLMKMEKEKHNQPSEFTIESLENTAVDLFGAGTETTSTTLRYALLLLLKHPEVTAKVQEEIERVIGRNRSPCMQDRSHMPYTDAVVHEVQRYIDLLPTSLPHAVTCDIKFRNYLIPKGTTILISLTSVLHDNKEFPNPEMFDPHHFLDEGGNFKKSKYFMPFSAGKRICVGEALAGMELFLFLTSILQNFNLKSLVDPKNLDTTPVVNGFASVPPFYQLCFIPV
Cytochrome P450 2D6 (Homo sapiens), sequence (P10635 whole entry, looked up): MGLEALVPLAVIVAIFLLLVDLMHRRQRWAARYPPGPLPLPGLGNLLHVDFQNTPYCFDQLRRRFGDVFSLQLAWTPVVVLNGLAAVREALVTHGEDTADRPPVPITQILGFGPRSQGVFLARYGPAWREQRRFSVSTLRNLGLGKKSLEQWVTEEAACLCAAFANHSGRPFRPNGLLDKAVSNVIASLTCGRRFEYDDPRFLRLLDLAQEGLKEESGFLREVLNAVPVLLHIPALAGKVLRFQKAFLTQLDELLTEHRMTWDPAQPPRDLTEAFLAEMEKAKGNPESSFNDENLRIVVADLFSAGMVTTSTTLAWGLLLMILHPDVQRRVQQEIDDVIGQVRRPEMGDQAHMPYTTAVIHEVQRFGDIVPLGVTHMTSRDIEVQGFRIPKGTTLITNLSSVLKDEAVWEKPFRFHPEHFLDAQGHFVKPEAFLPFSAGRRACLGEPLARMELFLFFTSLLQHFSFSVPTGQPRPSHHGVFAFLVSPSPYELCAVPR
Cytochrome P450 2C19 (Homo sapiens), sequence (P33261 whole entry, looked up): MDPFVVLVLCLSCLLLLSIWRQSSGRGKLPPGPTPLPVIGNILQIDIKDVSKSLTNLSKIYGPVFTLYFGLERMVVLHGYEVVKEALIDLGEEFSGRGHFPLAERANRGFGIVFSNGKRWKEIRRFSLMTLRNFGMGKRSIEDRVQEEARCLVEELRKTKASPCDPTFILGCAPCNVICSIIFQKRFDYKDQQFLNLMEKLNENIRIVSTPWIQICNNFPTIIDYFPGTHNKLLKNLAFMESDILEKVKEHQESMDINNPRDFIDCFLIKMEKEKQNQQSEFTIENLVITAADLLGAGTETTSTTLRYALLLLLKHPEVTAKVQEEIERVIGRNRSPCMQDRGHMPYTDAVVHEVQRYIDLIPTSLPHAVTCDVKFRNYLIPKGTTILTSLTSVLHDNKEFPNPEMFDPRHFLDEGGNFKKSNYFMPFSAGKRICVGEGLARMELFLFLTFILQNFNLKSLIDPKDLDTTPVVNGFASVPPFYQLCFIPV
Cytochrome P450 1A2 (Homo sapiens), sequence (P05177 whole entry, looked up): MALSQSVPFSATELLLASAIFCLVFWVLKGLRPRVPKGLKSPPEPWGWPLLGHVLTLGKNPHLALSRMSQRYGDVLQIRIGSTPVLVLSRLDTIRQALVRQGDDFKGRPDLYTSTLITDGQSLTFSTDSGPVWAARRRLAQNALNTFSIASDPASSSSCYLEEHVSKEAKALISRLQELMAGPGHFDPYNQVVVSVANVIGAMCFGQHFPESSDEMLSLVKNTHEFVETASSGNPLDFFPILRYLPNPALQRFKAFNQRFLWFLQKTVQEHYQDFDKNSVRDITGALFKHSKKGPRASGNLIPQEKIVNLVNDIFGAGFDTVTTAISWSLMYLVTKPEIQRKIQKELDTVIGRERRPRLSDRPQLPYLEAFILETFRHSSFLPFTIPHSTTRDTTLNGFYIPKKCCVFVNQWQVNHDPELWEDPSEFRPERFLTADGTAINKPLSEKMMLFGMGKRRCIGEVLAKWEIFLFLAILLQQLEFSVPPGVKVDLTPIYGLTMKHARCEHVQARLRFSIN

Compound: CC(C)n1nc(-c2cc3cc(O)ccc3[nH]2)c2c(N)ncnc21
- outcome [1]: inactive
- Potency [2]: 10.6 µM (active)
- Potency [3]: inactive
- Z-AUC [4]: -1.59 (inactive)
- Z-AUC [4, 16]: -1.29
- Z-AUC ([4]; measured here: PEO4 Z-AUC): -1.52

Compound: C/C=C/c1ccc(OC)cc1
- outcome [5]: inactive
- outcome [6]: inactive
- Potency [7]: 15.8 µM (active)
- outcome [8]: inactive
- outcome [9]: inactive
- max response [10]: -1.84% (inactive)
- outcome [11]: inactive
- outcome [12]: inactive
- outcome [13]: inactive
- outcome [14]: inactive

Compound: CC(=O)OCC(=O)[C@@]12OC(C)(C)O[C@@H]1C[C@H]1[C@@H]3C[C@H](F)C4=CC(=O)C=C[C@]4(C)[C@@]3(F)[C@@H](O)C[C@@]12C
- Z-AUC [4]: -0.667 (inactive)
- Z-AUC [4, 16]: 0.136
- Z-AUC ([4]; measured here: PEO4 Z-AUC): -0.783

Compound: CN(C)CC/C=C1/c2ccccc2COc2ccc(CC(=O)O)cc21
- Z-AUC [4]: -0.218 (inactive)
- Z-AUC [4, 16]: 0.35
- Z-AUC ([4]; measured here: PEO4 Z-AUC): -0.471

Compound: CCOC(=O)n1ccn(C)c1=S
- activity, negative = inhibition [15, 17]: 10% (inactive)
- activity, negative = inhibition [15, 18]: -6.82% (inactive)
- Potency (3D7): inactive
- Potency (7G8): inactive
- Potency (AA1029): inactive

Compound: CC(=O)N/N=C/c1ccc([N+](=O)[O-])o1
- Potency ([15]; parasite line A): 1.12 µM (active)
- Potency ([15]; parasite line B): 12.6 µM (active)
- Potency (3D7): inactive
- Potency (7G8): 7.94 µM (active)

Compound: CCN1CCC[C@H]1CNC(=O)c1c(OC)ccc(Br)c1OC
- activity, negative = inhibition [15, 19]: 12.1% (inactive)
- activity, negative = inhibition [15, 20]: 10% (inactive)
- Potency (3D7): inactive
- Potency (7G8): inactive

Compound: COc1c(C)c2c(c(O)c1C/C=C(\C)CCC(=O)O)C(=O)OC2
- Z-AUC [4]: -0.522 (inactive)
- Z-AUC [4, 16]: -0.0213
- Z-AUC ([4]; measured here: PEO4 Z-AUC): -0.309
- Potency ([15]; parasite line A): 3.16 µM (active)
- Potency ([15]; parasite line B): 3.55 µM (active)
- Potency (3D7): 3.55 µM (active)
- Potency (7G8): 2.51 µM (active)
- Potency (AA1029): 2.51 µM (active)

Compound: CC(C)N=C(N)/N=C(\N)Nc1ccc(Cl)cc1
- Potency ([15]; parasite line A): 1.12 µM (active)
- Potency ([15]; parasite line B): 1.58 µM (active)

Compound: COc1cc2c(cc1OC)C(=O)C(CC1CCN(Cc3ccccc3)CC1)C2 (stereo not drawn)
- activity, negative = inhibition [15, 19]: -29.4% (inactive)
- activity, negative = inhibition [15, 20]: 5.51% (inactive)
- Potency (3D7): inactive

Compound: Clc1ccc2c(c1)CCc1cccnc1C2=C1CCNCC1
- activity, negative = inhibition [15, 19]: -8.94% (inactive)
- activity, negative = inhibition [15, 20]: -21.2% (inactive)

Compound: COc1ccc(/C=C/C(=O)c2ccc(OC)cc2OC)cc1
- Potency ([15]; parasite line A): 3.16 µM (active)
- Potency ([15]; parasite line B): 8.91 µM (active)
- Potency (3D7): 10 µM (active)
- Potency (7G8): 5.01 µM (active)
- Potency (AA1029): 6.31 µM (active)

Compound: CNCCC(Oc1ccccc1C)c1ccccc1 (stereo not drawn)
- activity, negative = inhibition [15, 19]: 4.27% (inactive)
- activity, negative = inhibition [15, 20]: 4.69% (inactive)
- Potency (3D7): inactive

Compound: NCCCC[C@H](N[C@@H](CCc1ccccc1)C(=O)O)C(=O)N1CCC[C@H]1C(=O)O
- activity, negative = inhibition [15, 17]: 2.09% (inactive)
- activity, negative = inhibition [15, 18]: 0.712% (inactive)
- Potency (3D7): inactive
- Potency (7G8): inactive
- Potency (AA1029): inactive
